# Compounds without any hit were thinned out: in the full panel of roughly 83,000, 20% have a hit.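 Plates (96-well) were seeded with cells, treated with compound at one concentration, and incubated for 48 hours before percent growth was determined.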 Unmarked numbers belong to inactive results. Calls of active or inactive are those of the source. How the source made its calls: active means growth percent below 10; inactive means the rest.
# System: IGROV1 ovarian
# Assay: NCI-60 one-dose screen, 48 h (100 = growth as untreated, 0 = no growth, -100 = all killed)
# Details: 10 µM
row,Structure (SMILES),growth
1,Cc1ccc(C(=O)N/C(=C2/OCCN2C)[P+](c2ccccc2)(c2ccccc2)c2ccccc2)cc1,69.9%
2,CN(C)c1ccc(/C=C/c2nc3ccccc3c(=O)n2CC(=O)Nc2ccc(Cl)cc2)cc1,88.3%
3,Cc1ccc(CNC(=O)Cc2ccc3c(c2)CN(C2CCC(=O)NC2=O)C3=O)cc1 (configuration not stated),2.34% (active)
4,Cc1ccn2c(C(=O)c3ccccc3)cc(-c3cc(-c4ccc(N(C)C)cc4)c(C#N)c(N)n3)c2c1,86.3%
5,CCOP(=O)(OCC)O[C@H]1CCC(=O)[C@@H]2[C@H]1[C@H]1C[C@@H]3[C@@]4(C)CCCC(C)(C(=O)OC)[C@@H]4CC[C@@]23C=C1C(C)C (some centres not stated),72.1%
6,C#CCNC(=O)CCC(=O)OC[C@]12CC[C@@H](C(=C)C)[C@@H]1C1CC[C@@H]3[C@@]4(C)CCCNC(C)(C)[C@@H]4CC[C@@]3(C)[C@]1(C)CC2 (some centres not stated),-3.31% (active)
7,C/C(=N\N=C\c1ccc(N(C)C)cc1)c1ccc2c(c1)Nc1ccccc1S2,68.9%
8,O=C(Nc1ccc(Cl)c([N+](=O)[O-])c1)Nc1ccc(Cl)c([N+](=O)[O-])c1,15.3%
9,COc1ccc(CN2[C@H](C(=O)NCc3ccc(C(=O)NO)cc3)Cc3c([nH]c4ccccc34)[C@H]2C2CC2)cc1,50.5%
10,O=C(NO)c1ccc(CNC(=O)[C@H]2Cc3c([nH]c4ccccc34)[C@H](c3ccc(Cl)cc3)N2)cc1,-24.6% (active)
11,O=C(Cn1nc(-c2ccccc2)ccc1=O)NN1C(=O)c2ccccc2C1=O,124%
12,OCc1[nH]nc2cc(Nc3ncc4ccc(Br)c(OC5CCC(O)CC5)c4n3)ccc12 (configuration not stated),-12.4% (active)
13,COc1cc2c3c(n(CCCNCCO)c(=O)c2cc1OC)-c1nc2c(cc1C3=O)OCO2,12.4%
14,COc1ccc(CN2[C@H](C(=O)NCCCCCCC(=O)NO)Cc3c([nH]c4ccccc34)[C@H]2C2CC2)cc1,-42.4% (active)
15,COc1ccc(C2N(c3ccc(Br)cc3)N=C(C(C)=O)N2[C@H]2[C@H](OC(C)=O)O[C@H](COC(C)=O)[C@@H](OC(C)=O)[C@@H]2OC(C)=O)cc1 (some centres not stated),77.8%
16,CN1C(=O)N(C)C2SC(N/N=C/c3cccs3)=NC21 (configuration not stated),36.7%
17,Cc1cc(C)nc(/N=C(\N)Nc2ccc(S(=O)(=O)Nc3nc(C)cc(C)n3)cc2)n1,106%
18,O=C(Cc1ccc2c(c1)CN(C1CCC(=O)NC1=O)C2=O)NCCc1ccccc1 (configuration not stated),2.99% (active)
19,CCNCCCn1c2c(c3cc(OC)c(OC)cc3c1=O)C(=O)c1cc3c(nc1-2)OCO3,18.4%

row,Structure (SMILES),growth
1,O=C(CNc1nc(-c2ccccc2)cs1)Nc1ccc(Cl)cc1[N+](=O)[O-],8.13% (active)
2,Cc1ccc2nc(-c3ccc(-c4nnc(SCC(=O)Nc5ccc(Cl)cc5)o4)cc3)[nH]c2c1,37.8%
3,Cc1ccc(C(=O)NNC(=O)CSc2nc3ccccc3c(=O)[nH]2)cc1,102%
4,CN(C)CCNC(=O)OCCCCOc1cc(O)c2c(=O)cc(-c3ccccc3)oc2c1,-9.88% (active)
5,CCCCSc1nc(Nc2ccc(/C(C)=N/NC(N)=S)cc2)c(C#N)c(-c2ccccc2)n1,57.6%
6,O=c1[nH]c2ccccc2cc1CSc1ccc(Nc2nccc(-c3ccc4c(c3)OCO4)n2)cc1,103%
7,COc1cc2oc(-c3cccc(C(=O)Nc4ccc(Cl)cc4)c3)cc(=O)c2c(OCCNC(=O)CNC(=O)OC(C)(C)C)c1OC,50.9%
8,Cc1ccc2nc(-c3ccc(-c4nnc(SCC(=O)Nc5ccc(Br)cc5)o4)cc3)[nH]c2c1,91.2%
9,COc1ccc(CN2[C@@H](C(=O)NCc3ccc(C(=O)NO)cc3)Cc3c([nH]c4ccccc34)[C@@H]2C)cc1,12.4%
10,O=C(CNc1nc(-c2ccccc2)cs1)Nc1cccc(Cl)c1,29.4%
11,NS(=O)(=O)c1ccc(NC(=O)CSc2ccc(-c3ccc(Cl)cc3)nn2)c(Br)c1,63.4%
12,Clc1ccc2c(N/N=C/c3c[nH]c4ccc(Br)cc34)ccnc2c1,-41.2% (active)
13,Cc1ccc(-c2ccc(SCC(=O)Nc3ccc(S(N)(=O)=O)cc3Br)nn2)cc1,45.1%
14,CC(=O)Nc1ccc(-c2cn(-c3cccc(C(=O)Nc4cccc(OC(F)(F)F)c4)c3)nn2)cn1,108%
15,CCOC(=O)N/C(=C1/OCCN1C)[P+](c1ccccc1)(c1ccccc1)c1ccccc1,62.5%
16,O=C(NO)c1ccc(CNc2nc(-c3ccccc3)c3ccccc3n2)cc1,-46.3% (active)
17,Cc1cc(C)nc(NS(=O)(=O)c2ccc(N/C(N)=N/c3nccc(-c4cccs4)n3)cc2)n1,72.6%
18,COc1cnc2c(c1)C(=O)c1c-2n(CCCNCCO)c(=O)c2cc(OC)c(OC)cc12,27.2%
